Screening data: PubChem BioAssay, National Center for Advancing Translational Sciences (NCATS)
This excerpt belongs to a sample that is enriched for hits.
AmpC inh detg: AmpC beta-lactamase inhibition with detergent present. AmpC hydrolysis of nitrocefin, absorbance 480 nm, 0.01% Triton. Potency, µM (titrated, usually from 114 µM), inactives show at the top dose activity change, negative = inhibition, hits mostly inhibitors. hit rate 0.041% among 370,000. AID 485294;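 further: potency means the concentration at half of the fitted maximal effect; 0% = no-compound wells and -100% = no-enzyme wells; nearly all actives have a fitted effect of over 25% in size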
Target sequence (P00811 whole entry, looked up): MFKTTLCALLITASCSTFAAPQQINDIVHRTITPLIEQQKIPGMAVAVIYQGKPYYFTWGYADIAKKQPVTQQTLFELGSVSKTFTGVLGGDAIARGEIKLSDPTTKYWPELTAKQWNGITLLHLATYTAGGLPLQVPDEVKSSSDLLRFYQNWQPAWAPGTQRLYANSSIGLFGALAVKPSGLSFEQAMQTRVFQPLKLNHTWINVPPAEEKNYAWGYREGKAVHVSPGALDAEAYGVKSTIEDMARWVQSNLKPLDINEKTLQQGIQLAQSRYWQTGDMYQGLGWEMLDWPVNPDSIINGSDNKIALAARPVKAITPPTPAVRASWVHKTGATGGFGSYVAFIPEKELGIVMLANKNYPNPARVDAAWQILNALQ
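20 mM phosphate pH 7.0 + 0.01% (detergent screen) or 0.0001% Triton X-100; 5.3 nM AmpC reagent; cpd preinc 15 min RT; nitrocefin (800 uM stock) to start; A480 q20 s × 4 min; Activity was normalised to no-enzyme and no-compound control wells.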
Shiga toxin inh: blocks Shiga toxin action in Vero cells; Vero cells, Shiga toxin protein synthesis inhibition reporter; inhibition, % at 38.7 µM; hit rate 9.2% among 290,000; AID 2315; in the data active means inhibition mostly above about 28%, no sharp cut-off; inactive means mostly below about 43%; further: 0% is about no effect
NS1 function inh: inhibitors of influenza NS1 protein function; hit rate 0.4% among 270,000; Potency, µM (top dose mostly 46.1 µM), without a hit: top-dose activity, positive = more growth; calls by dose curve; further: potency means the concentration at half of the fitted maximal effect; actives are rising curves; nearly all actives have a fitted effect of over 50% in size
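In this qHTS, NS1 from influenza A is expressed in budding yeast, where it slows growth. Cells are switched from glucose to 2% galactose medium (pH 6.0, -URA), treated with compound, and growth recovery is read at OD600.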
AmpC no deterg: inhibitors of E. coli AmpC beta-lactamase without detergent. AmpC nitrocefin hydrolysis, absorbance 480 nm, 0.0001% Triton. Potency, µM (series often up to 57.1 µM), inactives show at the top dose activity change, negative = inhibition, hits mostly inhibitors. hit rate 0.52% among 330,000. AID 485341;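 further: potency means the concentration at half of the fitted maximal effect; plate controls were no compound for no effect and no enzyme for full effect; nearly all actives have a fitted effect of over 20% in size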
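AmpC (5.3 nM in the dispensed reagent) in 20 mM phosphate pH 7.0 with 0.01% (detergent screen) or 0.0001% Triton X-100 was preincubated with compounds for 15 min at room temperature. Nitrocefin was then added from an 800 uM solution, and hydrolysis was followed at 480 nm.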
Cycloheximide cs: counter-screen for Shiga toxin inhibitors: cycloheximide protein synthesis inhibition; cell reporter, cycloheximide protein synthesis inhibition counterscreen; max response, %; hit rate 12% among 300,000; AID 2314; in the data active means max response mostly above about 13%, no sharp cut-off; inactive means mostly below about 14%; further: read at 38.3 µM for the half of the compounds with a filed dose; 0% is about no effect
Numbers without * were called inactive; i = inactive; ? = inconclusive; . = not tested or not shown; [ ] = another dose, or the depositor's remark. Unless noted, the call rests on the fitted dose curve; in most records, active means well fitted curve in the direction sought with a large enough effect; inconclusive means small, poorly fitted or top-dose-only effect, or another doubt; inactive means no such curve, though single readings can be large; an effect the other way counts as inactive or inconclusive.

SMILES	AmpC inh detg	Shiga toxin inh	NS1 function inh	AmpC no deterg	Cycloheximide cs
CS(=O)(=O)n1nc(OC(=O)c2cc(Br)ccc2Cl)cc1N	-16%	5	.	-33%	-3
COc1cc(NC(=O)CN2Cc3ccccc3C2=O)cc(OC)c1OC	16%	.	.	.	.
O=C(CCc1nnc(C2CCCCC2)o1)N1CCN(c2ccccc2F)CC1	-5%	89*	9%	85%	71*
Cc1nn(C)cc1C(C)NC(=O)c1cc(COc2ccc(F)c(F)c2)on1 (stereo unspecified)	0%	18	-4%	76%	33*
O=C(OCc1ccc(F)cc1Cl)c1ccccn1	-5%	19	-63%	-2%	20*
Cc1ccc(-c2noc(CCCC(=O)N3CCOCC3)n2)cc1	?	42	-4%	11%	2
O=C(CCCCCN1C(=O)[C@@H]2Cc3ccccc3CN2C1=O)Nc1ccccc1Cl	-6%	30	15%	54%	30*
O=C(c1c(F)cccc1F)N(Cc1ccccn1)C1CC1	1%	56	-11%	-10%	24*
Cc1ccc(OCC(=O)Nc2ccc3c(c2)nc2n3CCOC2)cc1	1%	-5	-8%	-2%	3
CCOC(=O)N1CCN(CC(=O)Nc2nc3ccccc3s2)CC1	-5%	.	-11%	-5%	-2
CCC(C(=O)Nc1ccc2c(c1)OCCO2)n1c(=O)[nH]c2ccccc2c1=O (stereo unspecified)	2%	88*	10%	-25%	73*
COC(=O)Cn1ncc(N(C)Cc2ccccc2)c(Cl)c1=O	?	72*	-1%	1%	41*
COc1ccccc1NC(=O)Nc1ccc2c(c1)OCCO2	-7%	122*	-19%	-11%	24*
Cc1cc(C)nc(N/N=C/c2cccc(Cl)c2)n1	2%	49	-8%	-35%	18*
COCc1cc(=O)[nH]c(Nc2nc(C)c3ccccc3n2)n1	-1%	-19	2%	-14%	-2
COc1ccc(C2C(C#N)=C(N)Oc3c2c(-c2ccccc2)nn3-c2ccccc2)c(OC)c1OC (stereo unspecified)	-6%	33	?	-5%	0
Cc1nc2ccccc2nc1N1CCOCC1	-2%	11	-6%	-5%	-1
CCOc1ccc(CN(CC)C(=O)c2ccc3c(c2)[nH]c(=O)c(=O)n3CC)cc1OC	-9%	-21	-4%	19%	2
O=C(CCCc1ccccc1)Nc1cccnc1	?	66*	-8%	-9%	19*
CCOC(=O)c1cc(C#N)c(SC(C)C(=O)NC2CCCCC2)nc1C (stereo unspecified)	-9%	.	.	-1%	.
Cc1ccc(-c2nnnn2-c2ccc(C)cc2)cc1	-7%	23	.	-23%	11
Oc1ccc(Cc2cc(Cl)cc(Cl)c2O)cc1Cl	.	.	-42%	.	.
CCn1c(SCC(N)=O)nnc1-c1ccc2[nH]c(C)c(C)c2c1	-20%	-11	4%[9.22 µM]	-4%	-2
CCCCC1CCc2[nH]nc(C(=O)O)c2C1 (stereo unspecified)	-13%	.	.	-12%	.
CC1CCN(CCCCOc2ccc(Cl)cc2)CC1	?	-6	-7%	5%	-2
SMILES	AmpC inh detg	Shiga toxin inh	NS1 function inh	AmpC no deterg	Cycloheximide cs
CC1=NN(C(N)=S)C(=O)C1N=Nc1ccc(Cl)cc1 (stereo unspecified)	-14%	77*	-19%	-36%	33*
Cc1n[nH]c(C)c1S(=O)(=O)N1CCCC(C(=O)Nc2ccc(Cl)cc2)C1 (stereo unspecified)	-1%	.	.	.	.
CC(=O)Nc1ccc(-c2csc(Nc3ncccn3)n2)cc1	1%	81*	6%	-4%	33*
CCCN(C(=O)c1cc(S(=O)(=O)N(C)c2ccc(OCC)cc2)ccc1C)C1CCS(=O)(=O)C1 (stereo unspecified)	-5%	.	.	142%	.
COc1ccc(-c2nnc(SCc3nc4ccccc4c(=O)[nH]3)o2)cc1	8%	63*	-3%	-4%	41*
COC(c1ccccc1)c1nnc(CCC(=O)N(C)CCc2ccccc2)o1 (stereo unspecified)	9%	5	-2%	52%	8
COc1cc(/C=N/Nc2ccccc2)ccc1OC(=O)c1cccs1	?	61	-24%	-25%	35*
Cc1ccc(-c2nn(-c3cccc(F)c3)cc2CN2CCN(c3ccccn3)CC2)o1	-9%	2	5%	50%	-1
CC(C)c1cc(C(=O)Nc2cc(Cl)ccc2O)no1	1%	143*	-100%	-32%	68*
Cc1ccc(SCC(c2ccccc2)N2CCN(CCc3ccccc3)CCC2=O)cc1 (stereo unspecified)	.	35*	.	.	48*
Clc1ccccc1Nc1nnc(-c2ccncc2)s1	-1%	28*	-20%	-30%	41*
CC(=O)N1N=C(c2cccc(Cl)c2)OC1c1cccc([N+](=O)[O-])c1 (stereo unspecified)	-1%	-8	-16%	-5%	-3
CCc1ccc(CN(C)C(=O)C2CCC(=O)N(CC3CCCCC3)C2)cc1 (stereo unspecified)	4%	11	2%	228%	38*
CC(C)NC(=O)CN1CCN(C(=O)c2ccc3oc(CCCc4ccccc4)nc3c2)CC1	5%	28	-12%	176%	20*
O=C(Cn1c(=O)n(Cc2ccco2)c(=O)c2c3c(sc21)CCCCC3)Nc1ccccc1	1%	15	?	-54%	6
COc1cccc(OC)c1C(=O)Nc1ccc2c(c1)OCCO2	?	25	-12%	-1%	-3
O=c1cc(-c2ccccc2)[nH]n1-c1ccc([N+](=O)[O-])cc1	-6%	71*	-79%	-51%	35*
Cn1c(CNc2ccc(Br)cc2)nc2ccccc21	-14%	114*	-44%	-23%	40*
COC(=O)c1c(NC(=O)Cc2cccs2)sc2c1CCCC2	5%	22	-46%	-31%	30*
Cc1ccccc1-c1nnc(NC(=O)c2cc3ccccc3oc2=O)s1	-3%	-15	5%	-8%	-3
COc1ccc(C(=O)Nc2ccc(OCc3cc(=O)n4ccccc4n3)cc2)cc1	16%	.	.	.	.
O=C(Nc1ccccn1)c1ccco1	-14%	98	1%	-19%	45*
O=C(Cn1nnc2c(cnn2-c2ccc(F)cc2)c1=O)c1ccccc1F	0%	19	8%	-40%	9
COC(=O)/C=C/C(=O)Nc1cccnc1	0%	30	-12%	-11%	-5
Cc1ccc2nc(-c3ccc(NC(=O)COc4c(C)ccc(C)c4C)cc3)sc2c1	1%	.	.	.	.
SMILES	AmpC inh detg	Shiga toxin inh	NS1 function inh	AmpC no deterg	Cycloheximide cs
O=C(Nc1nc(-c2nc3ccccc3s2)cs1)C1CC1	-10%	85*	-8%	-15%	63*
COc1ccc(N/C=C/C(=O)c2ccc(OC)c(OC)c2)cc1	-6%	56*	-30%	61%	24*
O=C(CNC(=O)c1ccc(Br)cc1)c1ccccc1	-14%	29*	-6%	-14%	28*
CCCOc1ccc(CNC(=O)c2oc3ccc4c(c3c2C)C(=O)CC(C)(CC)O4)cc1 (stereo unspecified)	-1%	.	.	.	.
CC(C)OC(=O)c1ccc(NC(=O)c2ccco2)cc1	-6%	77*	-131%	-14%	46*
O=C(OCC(=O)N1CCC(Cc2ccccc2)CC1)c1ccccc1F	6%	.	.	2%	.
O=C(COc1ccccc1)Nc1ccncc1	-2%	24	-5%	-7%	-2
COc1cccc(OC)c1C(=O)Nc1ccc(S(=O)(=O)Nc2nccc(C)n2)cc1	13%	.	.	.	.
